Consider two sequences from publication PMC7862700, “An all-to-all approach to the identification of sequence-specific readers for epigenetic DNA modifications on cytosine”.

What all share (test): DAPPL (digital affinity profiling via proximity ligation, sequencing); 10 mM Tris-HCl pH 7.5, 50 mM NaCl, 1 mM DTT, 4% glycerol, room temperature, 30 min; GST-TFs on glutathione beads, 16-mer random dsDNA library, 0.1% formaldehyde crosslink after washing; high values mean tight binding
What all share (conditions): protein: recombinant; tags: N-terminal GST; dsDNA, one strand shown

One experiment concerns the target T1, FLI1 (Homo sapiens, UniProt Q01543 1-452).
T1 sequence: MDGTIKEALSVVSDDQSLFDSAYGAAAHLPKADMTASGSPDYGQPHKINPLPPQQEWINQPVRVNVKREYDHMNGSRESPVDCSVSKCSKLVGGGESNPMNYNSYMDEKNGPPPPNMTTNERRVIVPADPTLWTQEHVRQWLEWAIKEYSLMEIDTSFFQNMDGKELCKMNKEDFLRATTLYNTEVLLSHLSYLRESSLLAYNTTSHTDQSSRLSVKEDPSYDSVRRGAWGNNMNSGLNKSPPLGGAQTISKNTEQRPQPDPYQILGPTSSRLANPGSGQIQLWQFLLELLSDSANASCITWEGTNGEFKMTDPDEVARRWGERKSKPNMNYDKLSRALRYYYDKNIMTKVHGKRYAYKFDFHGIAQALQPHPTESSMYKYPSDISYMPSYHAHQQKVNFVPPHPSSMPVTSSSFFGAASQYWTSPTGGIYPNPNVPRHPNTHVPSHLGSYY
In outline:
(§1)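 Each value of binding signal is a hexamer's read frequency for a factor divided by the same hexamer's frequency in the tag-only sample. Barcoded, bead-captured GST fusions of human transcription factors made in yeast were pooled with that sample and incubated with 200 nmole of a random double-stranded 16-mer DNA library in Tris/NaCl/DTT/glycerol buffer at room temperature for 30 min. Washing, 0.1% formaldehyde crosslinking, proximity ligation, PCR and Illumina NextSeq500 sequencing followed.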

A further experiment addresses T2, GABPA (Homo sapiens, UniProt Q06546 1-454).
T2 sequence: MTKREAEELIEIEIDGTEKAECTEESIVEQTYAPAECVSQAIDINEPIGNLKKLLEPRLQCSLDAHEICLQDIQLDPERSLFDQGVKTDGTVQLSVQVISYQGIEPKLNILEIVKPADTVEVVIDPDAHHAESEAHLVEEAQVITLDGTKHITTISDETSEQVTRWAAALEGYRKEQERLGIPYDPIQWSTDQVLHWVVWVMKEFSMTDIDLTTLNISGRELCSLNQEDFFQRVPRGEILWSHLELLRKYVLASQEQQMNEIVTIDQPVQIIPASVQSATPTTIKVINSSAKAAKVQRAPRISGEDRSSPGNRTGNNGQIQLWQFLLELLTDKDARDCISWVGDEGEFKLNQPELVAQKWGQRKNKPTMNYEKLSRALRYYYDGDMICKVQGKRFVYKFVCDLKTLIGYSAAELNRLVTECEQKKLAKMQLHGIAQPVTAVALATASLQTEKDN
In outline: as §1

The next experiment has as its target ELF4 (Homo sapiens, UniProt Q99607 1-663). The essentials: as §1
Another experiment addresses T3, ERF (Homo sapiens, UniProt P50548 1-548).
T3 sequence: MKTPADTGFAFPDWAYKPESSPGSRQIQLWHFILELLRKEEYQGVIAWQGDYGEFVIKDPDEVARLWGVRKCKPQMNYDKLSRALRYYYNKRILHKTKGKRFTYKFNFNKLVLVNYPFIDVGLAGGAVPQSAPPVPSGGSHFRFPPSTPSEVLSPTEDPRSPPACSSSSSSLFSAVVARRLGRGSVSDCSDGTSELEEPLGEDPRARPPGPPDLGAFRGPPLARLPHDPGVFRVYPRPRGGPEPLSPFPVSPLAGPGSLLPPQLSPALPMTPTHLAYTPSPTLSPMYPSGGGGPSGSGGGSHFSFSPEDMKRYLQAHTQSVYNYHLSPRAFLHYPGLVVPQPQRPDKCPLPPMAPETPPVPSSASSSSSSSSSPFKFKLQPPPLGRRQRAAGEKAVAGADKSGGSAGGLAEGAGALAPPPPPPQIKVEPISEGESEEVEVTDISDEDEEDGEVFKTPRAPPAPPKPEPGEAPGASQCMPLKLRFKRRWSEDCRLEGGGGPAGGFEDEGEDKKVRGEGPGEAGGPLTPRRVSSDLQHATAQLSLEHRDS
The essentials:
as §1

For the next experiment, the target named is T4, SPDEF (Homo sapiens, UniProt O95238 1-335).
T4 sequence: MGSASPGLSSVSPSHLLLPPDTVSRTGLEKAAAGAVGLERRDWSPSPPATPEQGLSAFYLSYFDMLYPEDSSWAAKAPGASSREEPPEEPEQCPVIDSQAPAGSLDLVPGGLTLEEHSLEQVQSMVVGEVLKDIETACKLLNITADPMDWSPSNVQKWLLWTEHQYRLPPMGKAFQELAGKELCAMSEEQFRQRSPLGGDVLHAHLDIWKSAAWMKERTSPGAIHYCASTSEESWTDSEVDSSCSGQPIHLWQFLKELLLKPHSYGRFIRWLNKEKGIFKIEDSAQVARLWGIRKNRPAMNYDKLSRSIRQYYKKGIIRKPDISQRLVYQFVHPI
In outline: as §1

A further experiment concerns the target T5, ETV7 (Homo sapiens, UniProt Q9Y603 1-341).
T5 sequence: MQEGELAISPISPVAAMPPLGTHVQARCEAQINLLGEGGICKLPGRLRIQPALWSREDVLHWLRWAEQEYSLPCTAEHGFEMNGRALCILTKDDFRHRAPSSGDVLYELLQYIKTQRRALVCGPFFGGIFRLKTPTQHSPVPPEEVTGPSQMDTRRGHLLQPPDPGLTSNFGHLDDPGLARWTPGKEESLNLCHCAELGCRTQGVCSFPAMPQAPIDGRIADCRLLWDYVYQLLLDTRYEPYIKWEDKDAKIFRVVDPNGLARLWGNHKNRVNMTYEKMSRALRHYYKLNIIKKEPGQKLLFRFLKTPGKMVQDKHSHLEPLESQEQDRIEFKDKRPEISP
The essentials: as §1

The next experiment deals with T6, ETV3 (Homo sapiens, UniProt P41162-2 1-143).
T6 sequence: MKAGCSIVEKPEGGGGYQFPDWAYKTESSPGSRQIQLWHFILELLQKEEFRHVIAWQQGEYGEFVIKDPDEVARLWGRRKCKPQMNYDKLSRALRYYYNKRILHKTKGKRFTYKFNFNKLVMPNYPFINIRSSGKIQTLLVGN
In outline: as §1

The target of a further experiment is ETV6 (Homo sapiens, UniProt P41212 1-452). In outline:
as §1

A further experiment has as its target T7, ELK1 (Homo sapiens, UniProt P19419 1-428).
T7 sequence: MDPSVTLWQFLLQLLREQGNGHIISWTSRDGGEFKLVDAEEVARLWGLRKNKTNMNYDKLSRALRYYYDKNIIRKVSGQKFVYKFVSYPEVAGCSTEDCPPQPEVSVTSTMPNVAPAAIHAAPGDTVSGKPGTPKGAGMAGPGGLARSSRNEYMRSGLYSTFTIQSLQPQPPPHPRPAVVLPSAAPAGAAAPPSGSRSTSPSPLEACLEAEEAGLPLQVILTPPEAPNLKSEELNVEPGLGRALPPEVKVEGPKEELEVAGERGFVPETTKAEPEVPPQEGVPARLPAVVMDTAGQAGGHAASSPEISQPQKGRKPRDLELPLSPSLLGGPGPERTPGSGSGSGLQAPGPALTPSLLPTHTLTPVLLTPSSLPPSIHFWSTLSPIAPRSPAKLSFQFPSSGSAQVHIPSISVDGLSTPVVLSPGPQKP
In outline: as §1

For a further experiment, the target named is ELF1 (Homo sapiens, UniProt P32519 1-619). The essentials: as §1
A further experiment concerns the target SPIB (Homo sapiens, UniProt Q01892 1-262). The essentials: as §1
Another experiment addresses T8, FEV (Homo sapiens, UniProt Q99581 1-238).
T8 sequence: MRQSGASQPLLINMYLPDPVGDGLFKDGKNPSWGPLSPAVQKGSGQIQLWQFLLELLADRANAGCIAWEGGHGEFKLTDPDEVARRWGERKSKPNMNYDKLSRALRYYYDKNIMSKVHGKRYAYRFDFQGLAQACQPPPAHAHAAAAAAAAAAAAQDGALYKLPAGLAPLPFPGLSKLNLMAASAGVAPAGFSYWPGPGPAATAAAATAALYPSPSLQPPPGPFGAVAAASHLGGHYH
The essentials:
as §1

In a further experiment the target is T9, ETV2 (Homo sapiens, UniProt O00321 1-342).
T9 sequence: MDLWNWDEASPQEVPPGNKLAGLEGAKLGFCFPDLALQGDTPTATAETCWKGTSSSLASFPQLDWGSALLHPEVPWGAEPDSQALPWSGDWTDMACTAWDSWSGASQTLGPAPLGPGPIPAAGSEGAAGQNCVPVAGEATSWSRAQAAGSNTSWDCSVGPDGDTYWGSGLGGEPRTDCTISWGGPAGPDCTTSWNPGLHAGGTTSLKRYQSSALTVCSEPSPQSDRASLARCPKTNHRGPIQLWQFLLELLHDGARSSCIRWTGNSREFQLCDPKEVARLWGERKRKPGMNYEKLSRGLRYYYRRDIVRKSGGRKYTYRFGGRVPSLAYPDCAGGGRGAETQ
In outline: as §1

Sequence of ELF4 (Q99607 whole entry): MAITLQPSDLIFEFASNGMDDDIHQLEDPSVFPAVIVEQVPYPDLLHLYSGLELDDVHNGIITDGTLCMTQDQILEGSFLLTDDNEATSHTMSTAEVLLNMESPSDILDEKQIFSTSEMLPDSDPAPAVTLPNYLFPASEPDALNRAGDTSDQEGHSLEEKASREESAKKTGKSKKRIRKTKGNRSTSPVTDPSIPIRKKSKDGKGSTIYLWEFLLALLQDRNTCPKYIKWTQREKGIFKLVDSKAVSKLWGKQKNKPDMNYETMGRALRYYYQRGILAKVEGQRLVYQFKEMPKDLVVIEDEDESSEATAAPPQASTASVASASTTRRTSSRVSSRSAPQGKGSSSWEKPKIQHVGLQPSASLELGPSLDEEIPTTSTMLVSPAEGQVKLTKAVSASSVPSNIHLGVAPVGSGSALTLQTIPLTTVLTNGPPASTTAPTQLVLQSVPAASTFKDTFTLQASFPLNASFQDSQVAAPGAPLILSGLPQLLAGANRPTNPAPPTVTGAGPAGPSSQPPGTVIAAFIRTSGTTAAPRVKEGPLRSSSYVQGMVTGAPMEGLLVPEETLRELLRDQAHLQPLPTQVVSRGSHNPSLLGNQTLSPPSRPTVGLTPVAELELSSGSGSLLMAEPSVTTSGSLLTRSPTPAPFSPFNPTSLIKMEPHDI
Sequence of ETV6 (P41212 whole entry): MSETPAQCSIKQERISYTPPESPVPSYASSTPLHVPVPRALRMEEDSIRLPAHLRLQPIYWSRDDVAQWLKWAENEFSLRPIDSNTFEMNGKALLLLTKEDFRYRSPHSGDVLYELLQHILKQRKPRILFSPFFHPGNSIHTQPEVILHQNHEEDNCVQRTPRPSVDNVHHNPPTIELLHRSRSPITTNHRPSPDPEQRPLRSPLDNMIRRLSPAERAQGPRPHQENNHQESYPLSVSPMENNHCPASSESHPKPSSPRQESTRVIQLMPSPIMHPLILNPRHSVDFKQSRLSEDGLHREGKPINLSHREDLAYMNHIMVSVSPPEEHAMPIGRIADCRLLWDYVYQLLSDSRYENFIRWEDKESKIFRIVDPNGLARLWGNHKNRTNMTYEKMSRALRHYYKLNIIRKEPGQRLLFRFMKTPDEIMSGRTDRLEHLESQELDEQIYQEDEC
Sequence of ELF1 (P32519 whole entry): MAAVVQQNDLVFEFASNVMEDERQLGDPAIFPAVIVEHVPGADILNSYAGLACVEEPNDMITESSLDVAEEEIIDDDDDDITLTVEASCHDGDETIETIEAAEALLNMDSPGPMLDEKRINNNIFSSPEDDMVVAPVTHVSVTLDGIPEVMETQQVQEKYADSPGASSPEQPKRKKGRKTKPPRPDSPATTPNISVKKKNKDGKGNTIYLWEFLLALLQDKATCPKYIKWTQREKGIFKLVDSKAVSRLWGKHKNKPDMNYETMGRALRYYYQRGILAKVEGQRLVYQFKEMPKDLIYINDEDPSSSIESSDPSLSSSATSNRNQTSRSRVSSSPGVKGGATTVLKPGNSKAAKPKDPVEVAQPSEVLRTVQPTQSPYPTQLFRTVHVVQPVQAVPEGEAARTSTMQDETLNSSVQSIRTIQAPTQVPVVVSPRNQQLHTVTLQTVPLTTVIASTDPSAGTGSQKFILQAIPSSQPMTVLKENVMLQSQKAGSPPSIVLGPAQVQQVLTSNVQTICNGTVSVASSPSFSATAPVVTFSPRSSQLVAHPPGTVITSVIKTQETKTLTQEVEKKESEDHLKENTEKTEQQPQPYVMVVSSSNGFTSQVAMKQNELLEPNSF
Sequence of SPIB (Q01892 whole entry): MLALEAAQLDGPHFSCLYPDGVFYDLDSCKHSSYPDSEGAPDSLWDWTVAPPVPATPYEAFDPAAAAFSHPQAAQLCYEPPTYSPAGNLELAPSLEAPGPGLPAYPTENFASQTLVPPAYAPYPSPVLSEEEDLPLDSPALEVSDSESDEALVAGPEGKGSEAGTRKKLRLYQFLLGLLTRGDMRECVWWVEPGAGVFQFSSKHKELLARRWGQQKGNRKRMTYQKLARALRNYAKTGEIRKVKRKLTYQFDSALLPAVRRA

Consider ACCGTT, for which the binding signal was 1.03 fold enrichment (6-mer frequency, TF over GST control) with FLI1; 1.02 fold enrichment (6-mer frequency, TF over GST control) with GABPA; 1 fold enrichment (6-mer frequency, TF over GST control) with ELF4; 1.05 fold enrichment (6-mer frequency, TF over GST control) with ERF; 1.01 fold enrichment (6-mer frequency, TF over GST control) in the experiment with SPDEF; 1.08 fold enrichment (6-mer frequency, TF over GST control) with ETV7. The binding signal with ETV3 was 1.01 fold enrichment (6-mer frequency, TF over GST control); with ETV6 it was 1 fold enrichment (6-mer frequency, TF over GST control).
For CGGCCC, the binding signal was 1.05 fold enrichment (6-mer frequency, TF over GST control) with FLI1; 1.03 fold enrichment (6-mer frequency, TF over GST control) with ELK1; 1.01 fold enrichment (6-mer frequency, TF over GST control) in the experiment with ELF1; 1.07 fold enrichment (6-mer frequency, TF over GST control) in the experiment with SPIB; 1 fold enrichment (6-mer frequency, TF over GST control) with FEV; 1.03 fold enrichment (6-mer frequency, TF over GST control) with ELF4. Further, the binding signal with ETV2 is 1.19 fold enrichment (6-mer frequency, TF over GST control); with ERF, 1.01 fold enrichment (6-mer frequency, TF over GST control); with ETV7 it was 1.05 fold enrichment (6-mer frequency, TF over GST control).
